Records with an inconclusive call do not appear. The call rests on the fitted dose curve; in most records, active means well fitted inhibition curve with a large enough effect; inconclusive means small, poorly fitted or top-dose-only effect; inactive means no such curve, though single readings can be large or run the other way.
biological target: Cytochrome P450 3A4 (Homo sapiens) (UniProt P08684); assay: qHTS Assay for Inhibitors and Substrates of Cytochrome P450 3A4 (AID 884); details: recombinant CYP3A4, Luciferin-PPXE luminescence; series mostly up to 57.1 µM; activity change, negative = inhibition: at the top concentration; further: nearly all actives have a fitted effect of over 50% in size
Sequence (P08684 whole entry, looked up): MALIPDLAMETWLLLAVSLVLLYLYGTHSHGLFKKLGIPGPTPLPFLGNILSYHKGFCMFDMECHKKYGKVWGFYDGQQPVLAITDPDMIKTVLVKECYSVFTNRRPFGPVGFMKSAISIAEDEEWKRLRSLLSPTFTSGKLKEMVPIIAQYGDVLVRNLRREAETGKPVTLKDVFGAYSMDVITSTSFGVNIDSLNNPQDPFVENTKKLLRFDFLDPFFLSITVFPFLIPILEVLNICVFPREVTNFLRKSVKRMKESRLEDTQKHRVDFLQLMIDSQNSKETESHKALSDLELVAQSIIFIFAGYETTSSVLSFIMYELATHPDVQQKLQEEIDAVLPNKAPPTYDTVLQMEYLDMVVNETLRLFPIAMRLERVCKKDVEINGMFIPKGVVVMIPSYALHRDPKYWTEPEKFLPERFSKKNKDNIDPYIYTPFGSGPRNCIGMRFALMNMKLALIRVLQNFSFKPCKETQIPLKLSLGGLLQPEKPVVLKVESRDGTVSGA
Outline: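 20 nM human CYP3A4 with 25 uM Luciferin-PPXE (at KM) in 200 mM KPO4, preincubated 10 min with compound; NADPH regeneration started a 60 min RT reaction. Luciferin detected by luminescence, normalized to 57 uM ketoconazole as full inhibition.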
On the % scale 0 is the no-effect control and ±100 the full control effect.

Activity change, negative = inhibition, inactive:
CN(C)/C=N/c1cc(=O)[nH]c(=O)n1Cc1ccccc1 -4.96%
C[C@@]1(O)C(O)[C@@H](CO)O[C@H]1n1cnc2c(NC3CCCC3)nc(Cl)nc21 (stereo partly specified) -29.2%
CCC1=C2CC[C@H]3C(=O)NC(=O)[C@H]3[C@H]2[C@@]2(C)C(=NCCOC)OC(=O)N2C1=O -30.8%
COc1ccc(/C=C/C(=O)c2ccc(C)s2)cc1 -67.3%
COc1ccc(B(O)O)cc1 -3.45%
OB(O)c1cc2ccccc2o1 -10.3%
OB(O)c1ccc(B(O)O)cc1 -24.2%
O=C(O)c1ccc(NS(=O)(=O)c2ccsc2C(=O)O)cc1 -21.7%
COC(=O)[C@@H]1C[C@@]2(O)[C@H](O)[C@H](O)[C@H](O)C[C@H]2N1Cc1ccc(N2CCOCC2)cc1 -19.1%
CC(=O)OC1CCC2(C)C(CCC3(C)C2C(=O)C=C2C4CC(C)(C(=O)OCCN5CCCCC5)CCC4(C)CCC23C)C1(C)C (stereo unspecified) -28%
CCCN1[C@H](C(=O)OC)C[C@@]2(O)[C@@H](O)[C@@H](O)[C@@H](O)C[C@@H]12 -12.3%
CC1=C(C(=O)OCc2ccccc2)C(C2CC2)NC(=O)N1CCCCCC(=O)O (stereo unspecified) -19.6%
C=CCN1CCc2c(cc(O)c(O)c2Cl)C(c2cccc(C)c2)C1 (stereo unspecified) -23.2%
O=C(O)/C=C/c1cccc(B(O)O)c1 -21.7%
CN1C[C@@H]2C(c3ccc(C(F)(F)F)cc3)C3(c4ccccc4)CC2(C3)[C@H]1c1ccccc1 (stereo partly specified) -28.8%
O=Cc1ccsc1B(O)O -7.14%
N=C(N)c1ccc(N2CCN(C3CCN(CC(=O)O)CC3)CC2)cc1 -7.22%
C[C@@H]1O[C@@H](OC[C@H]2O[C@@H](Oc3c(-c4cccc(O)c4O)oc4cc(O)cc(O)c4c3=O)[C@H](O)[C@@H](O)[C@@H]2O)[C@H](O)[C@H](O)[C@H]1O -20.7%
O=C(O)c1cc(C2CC2)nc2ccccc12 -21.3%
N#Cc1ccc(C23CC4(C2)[C@H](CN(Cc2ccc(C(F)(F)F)cc2)[C@@H]4c2ccccc2)C3c2ccc(Cl)nc2)cc1 (stereo partly specified) -22.4%
Cn1c(N)c(C(=O)COC(=O)c2cc(C(F)(F)F)nc3c(C(F)(F)F)cccc23)c(=O)n(C)c1=O -12.2%
Cn1c(=O)c(C(=O)COC(=O)c2cc(C(F)(F)F)nc3c(C(F)(F)F)cccc23)c(N)n(Cc2ccccc2)c1=O -27.7%
CN(C)/C=N/c1cc(=O)n(C)c(=O)n1Cc1ccccc1 -26.8%
Cn1c(=O)c(C(=O)COC(=O)c2cc(C3CC3)nc3ccccc23)c(N)n(Cc2ccccc2)c1=O -15.2%
CN(C)/C=N/c1cc(=O)n(C)c(=O)n1CC1CC1 -22.2%
CC(C)Cn1c(N)c(C(=O)COC(=O)c2cc(C(F)(F)F)nc3ccccc23)c(=O)n(C)c1=O -9.49%
